Results taken from PubChem BioAssay AID720604 (Broad Institute, 2013).
Measured potencies and affinities stand elsewhere. Inconclusive results are not listed. Calls of active or inactive are those of the source.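 How the source made its calls: active means compound lowering viability with a fitted half-effect dose within twice the top dose in every timed run; inconclusive means timed runs disagree on the call; inactive means inactive in every run, including a rising signal.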

Experiment: cytotoxicity in primary human umbilical endothelium – cell-based, CellTiter-Glo ATP luminescence, 8/24/48 h, dry powder, cytotoxicity control for HRAS target identification, dose response (AID 720604)
Conditions: HUVEC viability, 8-48 h; series mostly up to 35 µM

Row | Structure (SMILES) | outcome
1 | Cc1onc(C(=O)N2CCN(C(c3ccncc3)c3ccncc3)CC2)c1[N+](=O)[O-] | inactive
2 | Cc1onc(C(=O)N2CCN(C(c3ccc(Cl)cc3)c3ccc(Cl)cc3)CC2)c1[N+](=O)[O-] | inactive
